Active and inactive are the calls of the source.
Experiments:
[1] = test system: Plasmodium falciparum Sir2 (PF13_0152, Sir2A); assay: pfSir2 binders on small-molecule microarrays, primary screen, biochemical, small-molecule microarray, 635 nm fluorescence (AID 1098); conditions: small-molecule microarray binding, fluorescence 635 nm; higher = more signal;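 also: score merges spot fluorescence intensity with its signal-to-noise ratio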
[2] = small-molecule microarray binders of probe aDKK1, primary screen, biochemical, biotinylated probe, 635/667 nm fluorescence (AID 1099); conditions: higher = more signal;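 also: score merges 667nm spot fluorescence with signal to noise across triplicate slides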
[3] = small-molecule microarray binders of probe aCHRDL2, primary screen, biochemical, biotinylated probe, 635/667 nm fluorescence (AID 1100); conditions: higher = more signal
[4] = splicing luciferase reporter signal modulators, primary screen, spliceosome inhibition project, cell-based, HEK293, splice +/- reporter (AID 1101); conditions: luminescence, 24 h, higher = more signal, called active from +8 up or from −8 down;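 also: HEK293 cells carrying a splicing-competent luciferase reporter gene; test concentration not given here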
[5] = target: Fibroblast growth factor 10 (Homo sapiens) (UniProt O15520); assay: FGF10 binders on small-molecule microarrays, primary screen, biochemical, small-molecule microarray, 635 nm fluorescence (AID 1102); conditions: FGF10 binding, fluorescence 635 nm, higher = more signal
[6] = test system: glycogen synthase kinase-3 (GSK3A per assay name; protocol says GSK3B); assay: GSK3 binders on small-molecule microarrays, primary screen, biochemical, small-molecule microarray, 635 nm fluorescence, GSK3A (AID 1103); conditions: small-molecule microarray binding, fluorescence 635 nm; higher = more signal; also: the record names both GSK3A and GSK3B
[7] = target: Epidermal growth factor receptor (Homo sapiens) (UniProt P00533); assay: EGFR binders on small-molecule microarrays, primary screen, biochemical, small-molecule microarray, 635 nm fluorescence (AID 1104); conditions: EGFR binding, higher = more signal;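 also: score merges 667 nm emission intensity with spot signal to noise over triplicate slides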
[8] = target: Follistatin-related protein 3 (Homo sapiens) (UniProt O95633); assay: FSTL3 binders on small-molecule microarrays, primary screen, biochemical, small-molecule microarray, 635 nm fluorescence (AID 1105); conditions: FSTL3 binding, higher = more signal;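 also: score merges emission near 667 nm and signal to noise per printed spot across three slides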
[9] = target: Dickkopf-related protein 1 (Homo sapiens) (UniProt O94907); assay: DKK1 binders on small-molecule microarrays, primary screen, biochemical, small-molecule microarray, 635 nm fluorescence scan (AID 1106); conditions: DKK1 binding, higher = more signal;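 also: score merges emission near 667 nm with signal to noise over three replicate slides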
[10] = test system: Inhibin beta A chain (activin A); assay: INHBA (activin A) binders on microarrays, primary screen, biochemical, small-molecule microarray, 635 nm fluorescence scan (AID 1107); conditions: small-molecule microarray binding, higher = more signal;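 also: mouse activin A protein probed at 4.33 µg/mL on printed slides; score merges bound-protein fluorescence near 667 nm with spot signal-to-noise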
[11] = test system: Human papillomavirus type 1a protein E7 (residues 44-93); assay: HPV1a E7 fragment binders on microarrays, primary screen, biochemical, small-molecule microarray, residues 44-93, 635 nm fluorescence (AID 1108); conditions: small-molecule microarray binding, fluorescence 635 nm; higher = more signal;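 also: E7 fragment applied at 1 µg/mL in TBST for 1 h at 4 C; score combines spot fluorescence with its signal to noise ratio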
[12] = modulators of HCV replicon luciferase signal, primary screen, HCV replication inhibitor project, Huh7 cells, luciferase reporter (AID 1109); conditions: 48 h, higher = more signal;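 also: huh7 hepatoma cells harbouring a luciferase neomycin HCV replicon reporter; luciferase luminescence as measure of HCV replicon replication; test concentration not given here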
[13] = target: Left-right determination factor 2 (Homo sapiens) (UniProt O00292); assay: LEFTY2 binders on small-molecule microarrays, primary screen, biochemical, small-molecule microarray, 635 nm fluorescence scan (AID 1110); conditions: LEFTY2 binding, higher = more signal
[14] = target: Calmodulin-1 (Homo sapiens) (UniProt P0DP23); assay: CALM1 binders on microarrays, EGTA buffer, profiling panel, biochemical, small-molecule microarray, Cy5-labelled CALM1 (AID 1111); conditions: Cy5-CALM1 binding fluorescence, higher = more signal;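 also: labelled calmodulin applied in Tris saline Tween buffer holding calcium plus EGTA and DTT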
[15] = target: Calmodulin-1 (Homo sapiens) (UniProt P0DP23); assay: calcium-bound CALM1 binders on microarrays, profiling panel, artefact control for SMM control-protein annotation, biochemical, small-molecule microarray, Cy5-labelled CALM1, plus calcium (AID 1112); conditions: Cy5-CALM1 binding fluorescence, higher = more signal;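 also: score merges spot fluorescence with signal to noise from triplicate slides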
[16] = small-molecule microarray binders of probe aWnt5a, primary screen, biochemical, biotinylated probe, 635/667 nm fluorescence (AID 1113); conditions: higher = more signal;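 also: score merges 667 nm fluorescence intensity with signal-to-noise per printed feature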
[17] = small-molecule microarray binders of probe aShh, primary screen, biochemical, biotinylated probe, 635/667 nm fluorescence (AID 1114); conditions: higher = more signal;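 also: probe is biotin-labelled aShh protein from a stem cell growth factor screen; measures binding of labelled protein to compounds printed on the slide; score merges feature fluorescence at 667 nm with signal-to-noise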
[18] = small-molecule microarray binders of probe aNog, primary screen, biochemical, biotinylated probe, 635/667 nm fluorescence (AID 1115); conditions: higher = more signal;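 also: probe is biotinylated aNog protein used at 0.15 µg/mL for 1 h at 4 C; z-score combines 667 nm fluorescence of each spot with its signal to noise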
[19] = target: Torsin-1A-interacting protein 1 (Homo sapiens) (UniProt Q5JTV8); assay: LAP1 binders from COS7 cell lysate, primary screen, small-molecule microarray, 635/667 nm fluorescence (AID 1116); conditions: COS7-hLAP1 lysate binding, 635 nm fluorescence, higher = more signal
[20] = target: Alpha-bungarotoxin (Bungarus multicinctus) (UniProt P60615); assay: alpha-bungarotoxin binders on microarray, profiling panel, artefact control for SMM control protein annotation, biochemical, small-molecule microarray, Alexa647 label, 635/667 nm fluorescence (AID 1117); conditions: alpha-BTX-A647 binding fluorescence, higher = more signal
Sequence of Alpha-bungarotoxin (Bungarus multicinctus) (P60615 whole entry, looked up): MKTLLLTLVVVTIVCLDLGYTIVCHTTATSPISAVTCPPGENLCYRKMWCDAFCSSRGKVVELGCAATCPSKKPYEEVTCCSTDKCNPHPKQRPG

Sequence of Follistatin-related protein 3 (Homo sapiens) (O95633 whole entry, looked up): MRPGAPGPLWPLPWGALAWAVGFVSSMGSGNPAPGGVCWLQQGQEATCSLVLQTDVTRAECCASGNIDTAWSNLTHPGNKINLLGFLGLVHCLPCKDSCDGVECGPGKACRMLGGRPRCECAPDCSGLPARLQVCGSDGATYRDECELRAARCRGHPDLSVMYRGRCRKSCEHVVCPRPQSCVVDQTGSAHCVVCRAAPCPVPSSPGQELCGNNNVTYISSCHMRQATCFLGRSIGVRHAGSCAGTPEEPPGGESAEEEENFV
Sequence of Left-right determination factor 2 (Homo sapiens) (O00292 whole entry, looked up): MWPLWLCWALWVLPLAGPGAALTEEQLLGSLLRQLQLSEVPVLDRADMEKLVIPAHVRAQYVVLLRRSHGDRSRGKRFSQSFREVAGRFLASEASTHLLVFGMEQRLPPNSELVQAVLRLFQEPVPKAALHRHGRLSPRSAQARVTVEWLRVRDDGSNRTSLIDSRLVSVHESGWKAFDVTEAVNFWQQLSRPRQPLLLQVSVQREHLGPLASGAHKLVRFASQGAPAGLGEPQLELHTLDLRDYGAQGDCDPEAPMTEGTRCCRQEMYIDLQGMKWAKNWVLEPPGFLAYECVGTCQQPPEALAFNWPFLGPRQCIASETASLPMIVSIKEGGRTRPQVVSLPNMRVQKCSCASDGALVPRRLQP
Sequence of Epidermal growth factor receptor (Homo sapiens) (P00533 whole entry, looked up): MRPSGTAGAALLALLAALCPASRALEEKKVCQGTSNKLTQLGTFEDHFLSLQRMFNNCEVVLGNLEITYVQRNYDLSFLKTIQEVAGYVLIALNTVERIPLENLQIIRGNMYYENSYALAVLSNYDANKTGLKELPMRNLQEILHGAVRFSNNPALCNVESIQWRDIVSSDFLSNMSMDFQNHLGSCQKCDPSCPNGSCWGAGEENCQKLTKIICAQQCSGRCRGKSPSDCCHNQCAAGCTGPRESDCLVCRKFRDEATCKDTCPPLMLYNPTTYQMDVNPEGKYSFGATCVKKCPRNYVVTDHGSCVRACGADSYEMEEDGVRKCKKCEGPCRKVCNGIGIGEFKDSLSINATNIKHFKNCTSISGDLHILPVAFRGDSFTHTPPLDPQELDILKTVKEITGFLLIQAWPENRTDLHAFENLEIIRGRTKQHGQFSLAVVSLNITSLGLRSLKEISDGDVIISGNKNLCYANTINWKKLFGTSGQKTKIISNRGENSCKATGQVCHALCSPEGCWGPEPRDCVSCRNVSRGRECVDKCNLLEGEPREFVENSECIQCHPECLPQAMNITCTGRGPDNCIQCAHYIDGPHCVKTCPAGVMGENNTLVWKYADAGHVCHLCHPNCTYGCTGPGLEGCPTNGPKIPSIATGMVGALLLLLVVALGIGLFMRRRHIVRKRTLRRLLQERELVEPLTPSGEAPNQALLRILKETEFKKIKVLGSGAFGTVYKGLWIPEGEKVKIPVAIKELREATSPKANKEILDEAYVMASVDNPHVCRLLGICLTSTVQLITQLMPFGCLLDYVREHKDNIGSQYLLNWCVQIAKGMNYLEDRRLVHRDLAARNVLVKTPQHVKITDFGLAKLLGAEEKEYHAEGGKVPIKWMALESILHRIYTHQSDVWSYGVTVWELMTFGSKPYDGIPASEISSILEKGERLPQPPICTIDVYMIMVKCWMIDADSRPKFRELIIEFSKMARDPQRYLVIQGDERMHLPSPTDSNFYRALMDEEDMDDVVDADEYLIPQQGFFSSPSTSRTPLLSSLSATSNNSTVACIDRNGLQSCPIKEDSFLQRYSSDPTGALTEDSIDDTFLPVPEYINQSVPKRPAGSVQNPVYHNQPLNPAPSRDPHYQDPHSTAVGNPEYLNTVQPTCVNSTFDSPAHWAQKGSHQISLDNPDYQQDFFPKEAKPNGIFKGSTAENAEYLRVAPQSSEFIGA
Sequence of Dickkopf-related protein 1 (Homo sapiens) (O94907 whole entry, looked up): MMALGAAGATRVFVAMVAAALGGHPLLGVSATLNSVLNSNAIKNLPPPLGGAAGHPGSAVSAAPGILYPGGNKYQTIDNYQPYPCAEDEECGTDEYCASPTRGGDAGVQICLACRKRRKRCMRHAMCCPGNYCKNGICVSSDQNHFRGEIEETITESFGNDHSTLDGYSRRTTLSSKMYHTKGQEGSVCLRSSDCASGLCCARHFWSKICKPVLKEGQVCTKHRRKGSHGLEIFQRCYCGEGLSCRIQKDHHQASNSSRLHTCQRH
Sequence of Torsin-1A-interacting protein 1 (Homo sapiens) (Q5JTV8 whole entry, looked up): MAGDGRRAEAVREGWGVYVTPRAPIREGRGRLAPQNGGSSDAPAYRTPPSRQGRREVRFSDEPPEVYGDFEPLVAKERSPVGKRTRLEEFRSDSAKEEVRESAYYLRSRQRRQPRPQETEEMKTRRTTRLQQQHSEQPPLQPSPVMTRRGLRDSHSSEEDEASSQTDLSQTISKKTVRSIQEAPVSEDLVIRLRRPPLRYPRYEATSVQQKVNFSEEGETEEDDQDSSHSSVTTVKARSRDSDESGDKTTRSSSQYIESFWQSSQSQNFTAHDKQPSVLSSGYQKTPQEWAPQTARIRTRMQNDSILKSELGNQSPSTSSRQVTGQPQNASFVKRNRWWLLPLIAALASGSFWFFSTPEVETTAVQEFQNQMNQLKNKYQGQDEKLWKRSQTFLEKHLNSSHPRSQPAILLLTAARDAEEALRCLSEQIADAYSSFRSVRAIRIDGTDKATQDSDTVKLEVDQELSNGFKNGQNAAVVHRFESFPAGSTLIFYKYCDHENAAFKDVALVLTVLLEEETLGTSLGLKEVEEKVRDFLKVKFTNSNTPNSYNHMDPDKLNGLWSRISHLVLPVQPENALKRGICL
Sequence of Fibroblast growth factor 10 (Homo sapiens) (O15520 whole entry, looked up): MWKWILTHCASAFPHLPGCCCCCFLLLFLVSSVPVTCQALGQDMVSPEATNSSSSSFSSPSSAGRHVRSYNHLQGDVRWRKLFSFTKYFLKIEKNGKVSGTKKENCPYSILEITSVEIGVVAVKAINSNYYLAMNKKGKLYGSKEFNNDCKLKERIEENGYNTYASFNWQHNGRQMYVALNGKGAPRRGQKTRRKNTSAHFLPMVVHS

Structure (SMILES) | composite z-score [1] | composite z-score [2] | composite z-score [3] | z-score [4] | composite z-score [5] | composite z-score [6] | composite z-score [7] | composite z-score [8] | composite z-score [9] | composite z-score [10] | composite z-score [11] | z-score [12] | composite z-score [13] | composite z-score [14] | composite z-score [15] | composite z-score [16] | composite z-score [17] | composite z-score [18] | composite z-score [19] | composite z-score [20]
COc1cc2c(cc1OC)CN(C(=O)[C@@H]1[C@H]3C(=O)O[C@H](c4ccccc4)[C@H](c4ccccc4)N3[C@H](c3ccccc3OCCO)[C@@]13C(=O)Nc1ccc(C#CCCO)cc13)CC2 | 1.53 | 0.235 | 0.547 | 0.107 (inactive) | 0.885 | 0.926 | 0.179 | 0.896 | 0.249 | 0.91 | 1.35 | -2.36 | 0.268 | 1.16 | 0.104 | -0.133 | 0.292 | 1.16 | 2.22 | 1.49
COc1ccc([Si](C)(C)[C@@H]2[C@@H](CC(=O)N3CCC[C@H]3CO)O[C@]3(C(=O)N(c4ccccc4)c4ccccc43)[C@H]2C)cc1 | 0.977 | 0.0231 | -0.169 | -2.29 (inactive) | 0.613 | 1.23 | 0.501 | 1.4 | 0.85 | 0.748 | 1.36 | -0.417 | 0.751 | 0.528 | -0.143 | -0.124 | 0.0328 | -0.0047 | 0.691 | 1.09
COC(=O)[C@@]1(Cc2ccc(OC)cc2)[C@H]2c3cc(C(=O)N4CCCC4)n(CCN4CNCC4=O)c3C[C@H]2CN1C(=O)c1ccccc1 | 1.8 | 2.4 | 1.41 | 0.908 (inactive) | 1.03 | -0.16 | 0.656 | -0.711 | -0.462 | 0.949 | 0.218 | -0.0994 | -0.0543 | 1.14 | 0.751 | 1.19 | 2.77 | 2.43 | 1.11 | -0.169
CC(C)=CCN[C@H](CO)c1ccccc1 | 0.38 | -0.274 | -0.235 | -0.795 (inactive) | 0.795 | -0.366 | 0.149 | 0.576 | 0.749 | 1.01 | 0.318 | -1.76 | 0.422 | -0.644 | -0.881 | -0.13 | 0.0048 | -0.278 | 0.157 | 0.189
C=CC[C@@]12N=C(c3ccc(OCCCO)cc3)O[C@@H]1c1ccccc1N(C)C2=O | 1.13 | 0.178 | 0.899 | -0.933 (inactive) | 1.38 | 1.32 | 0.166 | 0.964 | 0.498 | 1.1 | 1.16 | -1.56 | 0.0838 | 0.422 | -0.206 | 0.14 | 0.547 | -0.621 | -0.0062 | 1.21
C[N+](C)(C)CCCCNC(=O)[C@H]1C[C@H]2C(=O)N3CCC[C@H]3C(=O)N2[C@H]1c1cccc(OCCO)c1 | 0.501 | 0.0086 | 0.314 | 0.717 (inactive) | 0.489 | -0.415 | -0.142 | 1.14 | 1.32 | 1.08 | -1.09 | -0.884 | 0.766 | -0.858 | 1.03 | -0.0721 | 0.0141 | 0.0043 | 0.854 | -0.912
C=C(CCCC)/C(=C/C[C@@H](OC(C)=O)c1ccc(OCCO)cc1)c1cnc2ccccc2c1 | 0.619 | -0.12 | 0.149 | -0.27 (inactive) | 0.628 | -0.174 | 0.401 | 1.12 | 0.698 | 1.53 | 1.13 | -1.44 | 0.285 | -0.276 | -0.642 | -0.0735 | -0.214 | -0.158 | 0.887 | 1.29
COc1ccc(CCNC(=O)[C@@]2(C)c3ccccc3C(=O)N(C(C)C)[C@H]2c2ccc(CO)cc2)cc1 | 0.5 | 0.056 | -0.0776 | -0.36 (inactive) | 0.558 | -0.0218 | 0.41 | 0.335 | 0.503 | 0.918 | 0.0331 | -1.3 | 0.364 | -0.118 | -0.229 | -0.131 | -0.0886 | -0.282 | 0.33 | 0.672
C=CCNC(=O)[C@@H]1[C@H]2C(=O)O[C@H](c3ccccc3)[C@H](c3ccccc3)N2[C@H](c2ccc(O)cc2)[C@@]12C(=O)N(C(=O)OCCOC)c1ccc(C#CCNC(N)=O)cc12 | 0.88 | 0.148 | 0.658 | -0.273 (inactive) | 0.969 | 1.06 | 0.119 | 1.08 | 0.417 | 1.02 | 1.32 | -0.578 | 0.31 | 1.83 | 0.294 | 0.0017 | 1.68 | 0.681 | 1.45 | 0.83
CCCC[C@@H]1C[C@H]1[C@@H](NC(=O)c1ccco1)c1ccccc1C(F)(F)F | -0.323 | 2.11 | 1.39 | -0.255 (inactive) | 0.3 | -0.291 | -0.127 | 0.449 | -0.316 | 1.49 | 0.209 | -1.42 | -0.23 | 1.75 | 1.2 | 0.948 | 2.6 | 2.94 | 0.58 | 1.84
COC(=O)[C@@]1(Cc2ccc(OC)cc2)[C@H]2c3cc(C(=O)N(C)C)n(Cc4ccc(S(C)(=O)=O)cc4)c3C[C@H]2CN1C(=O)c1ccccc1 | 1.29 | 0.511 | 0.573 | -0.109 (inactive) | -0.0911 | 0.904 | -0.0743 | 1.08 | 0.0527 | 1.16 | 1.41 | -1.63 | -0.0612 | 1.36 | 0.798 | -0.242 | -0.405 | -0.21 | 1.28 | -0.0416
